Experiment in all cases: DAPPL (digital affinity profiling via proximity ligation, sequencing); 10 mM Tris-HCl pH 7.5, 50 mM NaCl, 1 mM DTT, 4% glycerol, room temperature, 30 min; GST-TFs on glutathione beads, 16-mer random dsDNA library, 0.1% formaldehyde crosslink after washing; high values mean tight binding
Assay [1] addresses T1, FEV (Homo sapiens, UniProt Q99581 1-238).
T1 sequence: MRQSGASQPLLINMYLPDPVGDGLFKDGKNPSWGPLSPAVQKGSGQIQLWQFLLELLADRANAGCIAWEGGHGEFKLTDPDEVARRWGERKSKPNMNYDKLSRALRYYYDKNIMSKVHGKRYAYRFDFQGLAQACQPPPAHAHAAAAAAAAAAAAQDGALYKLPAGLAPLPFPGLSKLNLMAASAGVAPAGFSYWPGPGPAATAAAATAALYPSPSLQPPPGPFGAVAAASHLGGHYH
To be noted: protein: recombinant; tags: N-terminal GST; dsDNA, one strand shown. Summed up: (§1)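 A tag-only sample was pooled with DNA-barcoded human transcription factors that had been expressed in yeast as GST fusions and captured on glutathione beads. The pools were incubated for 30 min at room temperature with 200 nmole of a random double-stranded 16-mer DNA library in Tris/NaCl/DTT/glycerol buffer, then washed, crosslinked with 0.1% formaldehyde, proximity-ligated (BsaI/T4 ligase, 1 h, 37 °C), PCR-amplified and sequenced on an Illumina NextSeq500. Binding signal is each hexamer's read frequency for a factor divided by its frequency for the tag-only sample.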

Assay [2] addresses ETV5 (Homo sapiens, UniProt P41161 1-510). To be noted: protein: recombinant; tags: N-terminal GST; dsDNA, one strand shown. Put shortly: as §1
Assay [3] deals with HSF1 (Homo sapiens, UniProt Q00613 1-529). To be noted: protein: recombinant; tags: N-terminal GST; chain copies: 3; dsDNA, one strand shown. Put shortly: as §1
Assay [4] has as its target T2, SPIC (Homo sapiens, UniProt Q8N5J4 1-248).
T2 sequence: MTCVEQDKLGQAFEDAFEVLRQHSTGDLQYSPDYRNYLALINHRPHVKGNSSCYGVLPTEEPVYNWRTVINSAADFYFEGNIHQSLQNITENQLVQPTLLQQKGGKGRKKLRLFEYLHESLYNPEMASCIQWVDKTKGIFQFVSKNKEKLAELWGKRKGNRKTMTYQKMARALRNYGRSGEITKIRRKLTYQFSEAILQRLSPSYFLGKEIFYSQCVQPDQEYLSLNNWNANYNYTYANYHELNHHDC
The conditions noted are these: protein: recombinant; tags: N-terminal GST; dsDNA, one strand shown. Put shortly: as §1

Assay [5] concerns the target ELF4 (Homo sapiens, UniProt Q99607 1-663). The conditions noted are these: protein: recombinant; tags: N-terminal GST; dsDNA, one strand shown. Summed up: as §1
Assay [6] concerns the target T3, ELK4 (Homo sapiens, UniProt P28324-2 1-405).
T3 sequence: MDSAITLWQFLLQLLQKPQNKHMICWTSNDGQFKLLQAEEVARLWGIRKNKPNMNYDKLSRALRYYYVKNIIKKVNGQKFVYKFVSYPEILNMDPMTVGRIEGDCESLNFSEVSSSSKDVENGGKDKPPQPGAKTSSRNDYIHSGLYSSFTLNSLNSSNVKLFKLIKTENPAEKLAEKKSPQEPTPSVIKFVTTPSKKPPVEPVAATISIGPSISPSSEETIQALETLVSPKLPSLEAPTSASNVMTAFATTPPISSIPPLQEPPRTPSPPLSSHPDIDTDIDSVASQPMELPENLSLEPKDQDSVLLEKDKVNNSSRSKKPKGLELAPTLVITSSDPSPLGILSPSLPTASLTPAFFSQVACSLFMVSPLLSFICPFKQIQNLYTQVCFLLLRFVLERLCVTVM
The conditions noted are these: protein: recombinant; tags: N-terminal GST; dsDNA, one strand shown. Put shortly: as §1

The target in assay [7] is T4, ETV2 (Homo sapiens, UniProt O00321 1-342).
T4 sequence: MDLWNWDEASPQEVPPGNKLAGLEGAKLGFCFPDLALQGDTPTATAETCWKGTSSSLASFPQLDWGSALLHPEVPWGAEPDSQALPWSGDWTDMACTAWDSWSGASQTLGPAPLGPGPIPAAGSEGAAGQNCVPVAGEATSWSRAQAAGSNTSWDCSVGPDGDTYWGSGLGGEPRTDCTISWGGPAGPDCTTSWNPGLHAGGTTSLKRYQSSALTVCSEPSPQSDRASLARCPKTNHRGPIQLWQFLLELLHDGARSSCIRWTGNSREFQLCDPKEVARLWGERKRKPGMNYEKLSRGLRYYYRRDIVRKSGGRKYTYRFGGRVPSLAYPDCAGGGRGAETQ
The conditions noted are these: protein: recombinant; tags: N-terminal GST; dsDNA, one strand shown. Summed up: as §1

Assay [8] addresses T5, ELF3 (Homo sapiens, UniProt P78545 1-371).
T5 sequence: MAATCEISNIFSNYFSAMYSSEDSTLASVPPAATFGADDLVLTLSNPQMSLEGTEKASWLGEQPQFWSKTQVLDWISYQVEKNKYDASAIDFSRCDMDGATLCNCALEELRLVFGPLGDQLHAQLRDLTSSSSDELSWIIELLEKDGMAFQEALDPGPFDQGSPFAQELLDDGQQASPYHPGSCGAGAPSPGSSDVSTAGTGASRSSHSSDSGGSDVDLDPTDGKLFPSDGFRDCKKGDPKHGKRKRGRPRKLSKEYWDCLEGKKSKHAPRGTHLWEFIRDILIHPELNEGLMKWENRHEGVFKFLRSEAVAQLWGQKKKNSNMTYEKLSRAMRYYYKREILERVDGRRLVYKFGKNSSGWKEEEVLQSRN
To be noted: protein: recombinant; tags: N-terminal GST; dsDNA, one strand shown. Summed up:
as §1

Assay [9] concerns the target CRX (Homo sapiens, UniProt O43186 1-299). To be noted: protein: recombinant; tags: N-terminal GST; dsDNA, one strand shown. Put shortly: as §1
Assay [10] deals with ETV1 (Homo sapiens, UniProt P50549 1-477). To be noted: protein: recombinant; tags: N-terminal GST; dsDNA, one strand shown. Put shortly: as §1
Sequence of ETV1 (P50549 whole entry): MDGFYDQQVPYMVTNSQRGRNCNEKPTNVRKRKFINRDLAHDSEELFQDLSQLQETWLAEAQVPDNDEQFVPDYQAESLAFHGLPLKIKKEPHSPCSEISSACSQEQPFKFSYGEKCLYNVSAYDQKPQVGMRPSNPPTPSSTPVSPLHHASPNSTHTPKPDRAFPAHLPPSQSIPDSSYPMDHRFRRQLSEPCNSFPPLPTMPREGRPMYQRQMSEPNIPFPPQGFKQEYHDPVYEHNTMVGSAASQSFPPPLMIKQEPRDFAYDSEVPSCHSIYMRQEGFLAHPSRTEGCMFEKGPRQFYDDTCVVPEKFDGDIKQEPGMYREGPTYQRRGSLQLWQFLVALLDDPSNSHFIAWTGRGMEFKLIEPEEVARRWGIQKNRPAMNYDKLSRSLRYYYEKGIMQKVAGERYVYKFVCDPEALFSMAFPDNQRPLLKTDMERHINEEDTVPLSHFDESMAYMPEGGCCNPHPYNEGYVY

Sequence of CRX (O43186 whole entry): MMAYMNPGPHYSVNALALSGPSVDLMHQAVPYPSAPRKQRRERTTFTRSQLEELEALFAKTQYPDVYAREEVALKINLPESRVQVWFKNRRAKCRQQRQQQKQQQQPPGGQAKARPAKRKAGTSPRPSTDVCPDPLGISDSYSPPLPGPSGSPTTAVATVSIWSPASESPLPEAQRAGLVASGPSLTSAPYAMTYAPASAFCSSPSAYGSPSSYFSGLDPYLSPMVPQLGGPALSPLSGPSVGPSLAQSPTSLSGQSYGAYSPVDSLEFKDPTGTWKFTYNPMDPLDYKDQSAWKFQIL
Sequence of ETV5 (P41161 whole entry): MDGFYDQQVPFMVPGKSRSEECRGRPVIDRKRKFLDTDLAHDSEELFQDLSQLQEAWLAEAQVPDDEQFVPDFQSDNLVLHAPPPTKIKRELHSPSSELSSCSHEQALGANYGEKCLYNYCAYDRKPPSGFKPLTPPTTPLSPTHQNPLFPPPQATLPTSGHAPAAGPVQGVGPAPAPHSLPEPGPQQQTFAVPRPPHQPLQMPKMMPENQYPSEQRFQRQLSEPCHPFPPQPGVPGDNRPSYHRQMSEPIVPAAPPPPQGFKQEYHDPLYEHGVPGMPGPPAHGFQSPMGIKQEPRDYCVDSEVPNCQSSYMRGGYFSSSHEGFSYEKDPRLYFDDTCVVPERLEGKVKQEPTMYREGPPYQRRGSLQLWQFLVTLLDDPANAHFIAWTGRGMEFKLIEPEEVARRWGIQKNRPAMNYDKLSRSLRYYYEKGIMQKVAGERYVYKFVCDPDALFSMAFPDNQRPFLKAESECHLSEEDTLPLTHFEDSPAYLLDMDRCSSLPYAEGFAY
Sequence of ELF4 (Q99607 whole entry): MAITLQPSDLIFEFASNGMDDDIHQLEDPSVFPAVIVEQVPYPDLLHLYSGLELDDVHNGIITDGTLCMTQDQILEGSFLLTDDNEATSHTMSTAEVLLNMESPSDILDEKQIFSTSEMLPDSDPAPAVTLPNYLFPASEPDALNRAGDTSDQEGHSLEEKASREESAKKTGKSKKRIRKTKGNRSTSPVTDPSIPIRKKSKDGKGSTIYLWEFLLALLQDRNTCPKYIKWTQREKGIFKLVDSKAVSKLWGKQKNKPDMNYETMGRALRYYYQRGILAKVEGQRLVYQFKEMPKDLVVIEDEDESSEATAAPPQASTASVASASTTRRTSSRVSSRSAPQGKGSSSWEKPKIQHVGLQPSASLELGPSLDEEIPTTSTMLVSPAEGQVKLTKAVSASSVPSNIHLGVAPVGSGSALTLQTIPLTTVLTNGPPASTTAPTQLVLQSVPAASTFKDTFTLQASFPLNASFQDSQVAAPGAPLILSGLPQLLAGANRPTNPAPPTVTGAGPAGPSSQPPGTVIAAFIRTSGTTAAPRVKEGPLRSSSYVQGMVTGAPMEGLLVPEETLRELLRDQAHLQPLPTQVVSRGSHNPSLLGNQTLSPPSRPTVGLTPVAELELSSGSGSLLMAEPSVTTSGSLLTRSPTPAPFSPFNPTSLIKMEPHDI
Sequence of HSF1 (Q00613 whole entry): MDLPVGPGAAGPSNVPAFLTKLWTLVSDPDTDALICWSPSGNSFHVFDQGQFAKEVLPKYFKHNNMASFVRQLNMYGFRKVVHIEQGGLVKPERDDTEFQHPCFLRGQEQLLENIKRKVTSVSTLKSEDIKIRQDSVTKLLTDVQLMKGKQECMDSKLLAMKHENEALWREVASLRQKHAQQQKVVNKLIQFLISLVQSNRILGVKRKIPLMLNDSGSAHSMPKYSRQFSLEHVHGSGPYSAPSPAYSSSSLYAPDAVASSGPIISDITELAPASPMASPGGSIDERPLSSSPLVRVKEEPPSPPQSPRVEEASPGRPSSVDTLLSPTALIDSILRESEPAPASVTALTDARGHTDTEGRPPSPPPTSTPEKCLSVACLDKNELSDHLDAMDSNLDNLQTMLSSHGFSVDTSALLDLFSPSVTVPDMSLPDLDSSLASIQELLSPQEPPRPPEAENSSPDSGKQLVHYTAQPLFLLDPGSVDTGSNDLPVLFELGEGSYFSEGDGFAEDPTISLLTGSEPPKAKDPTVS

On to TCTTTA, for which the binding signal in assay [1] is 1.22 fold enrichment (6-mer frequency, TF over GST control); in [2], 1.16 fold enrichment (6-mer frequency, TF over GST control); in assay [3] it was 1.5 fold enrichment (6-mer frequency, TF over GST control); in assay [4] it was 1.22 fold enrichment (6-mer frequency, TF over GST control); in assay [5], 1.21 fold enrichment (6-mer frequency, TF over GST control); in assay [6] it was 1.3 fold enrichment (6-mer frequency, TF over GST control). Also, the binding signal in assay [7] is 1.31 fold enrichment (6-mer frequency, TF over GST control); in assay [8] it was 1.36 fold enrichment (6-mer frequency, TF over GST control); in [9], 1.93 fold enrichment (6-mer frequency, TF over GST control); in assay [10] it was 1.25 fold enrichment (6-mer frequency, TF over GST control).
For TTCCCG, the binding signal in assay [1] is 1.85 fold enrichment (6-mer frequency, TF over GST control); in [2], 2.08 fold enrichment (6-mer frequency, TF over GST control); in assay [3], 2.46 fold enrichment (6-mer frequency, TF over GST control); in assay [4], 1.91 fold enrichment (6-mer frequency, TF over GST control); in [5], 1.73 fold enrichment (6-mer frequency, TF over GST control); in assay [6], 1.69 fold enrichment (6-mer frequency, TF over GST control). The binding signal in assay [7] was 1.87 fold enrichment (6-mer frequency, TF over GST control); in assay [8] it was 1.64 fold enrichment (6-mer frequency, TF over GST control); in assay [9], 1.7 fold enrichment (6-mer frequency, TF over GST control); in assay [10], 1.88 fold enrichment (6-mer frequency, TF over GST control).
As to ATGTCT, the binding signal in assay [1] was 1.27 fold enrichment (6-mer frequency, TF over GST control); in [2], 1.36 fold enrichment (6-mer frequency, TF over GST control); in [3], 1.17 fold enrichment (6-mer frequency, TF over GST control); in [4] it was 1.27 fold enrichment (6-mer frequency, TF over GST control); in [5] it was 1.28 fold enrichment (6-mer frequency, TF over GST control); in assay [6], 1.07 fold enrichment (6-mer frequency, TF over GST control). Further, the binding signal in assay [7] was 1.26 fold enrichment (6-mer frequency, TF over GST control); in assay [8] it was 1.08 fold enrichment (6-mer frequency, TF over GST control); in assay [9] it was 1.18 fold enrichment (6-mer frequency, TF over GST control); in assay [10] it was 1.23 fold enrichment (6-mer frequency, TF over GST control).
Take TACCTC: the binding signal in assay [1] is 1.22 fold enrichment (6-mer frequency, TF over GST control); in assay [2] it was 1.14 fold enrichment (6-mer frequency, TF over GST control); in assay [3] it was 1.07 fold enrichment (6-mer frequency, TF over GST control); in assay [4], 1.4 fold enrichment (6-mer frequency, TF over GST control); in assay [5], 1.21 fold enrichment (6-mer frequency, TF over GST control); in assay [6], 1.36 fold enrichment (6-mer frequency, TF over GST control). Further, the binding signal in assay [7] was 1.24 fold enrichment (6-mer frequency, TF over GST control); in assay [8], 1.27 fold enrichment (6-mer frequency, TF over GST control); in assay [9], 1.19 fold enrichment (6-mer frequency, TF over GST control); in [10], 1.29 fold enrichment (6-mer frequency, TF over GST control).
Regarding TATATT, the binding signal in assay [1] is 1.39 fold enrichment (6-mer frequency, TF over GST control); in [2], 1.43 fold enrichment (6-mer frequency, TF over GST control); in assay [3], 1.58 fold enrichment (6-mer frequency, TF over GST control); in [4], 1.56 fold enrichment (6-mer frequency, TF over GST control); in [5], 1.32 fold enrichment (6-mer frequency, TF over GST control); in [6], 1.65 fold enrichment (6-mer frequency, TF over GST control). Further, the binding signal in assay [7] was 1.41 fold enrichment (6-mer frequency, TF over GST control); in [8], 1.58 fold enrichment (6-mer frequency, TF over GST control); in assay [9], 1.93 fold enrichment (6-mer frequency, TF over GST control); in assay [10], 1.44 fold enrichment (6-mer frequency, TF over GST control).
On to CTACTA, for which the binding signal was 1.27 fold enrichment (6-mer frequency, TF over GST control) in [1]; 1.31 fold enrichment (6-mer frequency, TF over GST control) in [2]; 1.43 fold enrichment (6-mer frequency, TF over GST control) in assay [3]; 1.4 fold enrichment (6-mer frequency, TF over GST control) in [4]; 1.29 fold enrichment (6-mer frequency, TF over GST control) in assay [5]; 1.37 fold enrichment (6-mer frequency, TF over GST control) in [6]. Besides, the binding signal was 1.23 fold enrichment (6-mer frequency, TF over GST control) in assay [7]; 1.35 fold enrichment (6-mer frequency, TF over GST control) in assay [8]; 1.36 fold enrichment (6-mer frequency, TF over GST control) in assay [9]; 1.18 fold enrichment (6-mer frequency, TF over GST control) in assay [10].
For the sequence TGATGC, the binding signal was 1.44 fold enrichment (6-mer frequency, TF over GST control) in assay [1]; 1.49 fold enrichment (6-mer frequency, TF over GST control) in [2]; 1.27 fold enrichment (6-mer frequency, TF over GST control) in assay [3]; 1.72 fold enrichment (6-mer frequency, TF over GST control) in assay [4]; 1.66 fold enrichment (6-mer frequency, TF over GST control) in assay [5]; 1.6 fold enrichment (6-mer frequency, TF over GST control) in assay [6]. Besides, the binding signal is 1.49 fold enrichment (6-mer frequency, TF over GST control) in [7]; 1.71 fold enrichment (6-mer frequency, TF over GST control) in [8]; 1.34 fold enrichment (6-mer frequency, TF over GST control) in assay [9]; 1.55 fold enrichment (6-mer frequency, TF over GST control) in [10].
